# Assay results reported in PMC7862700, “An all-to-all approach to the identification of sequence-specific readers for epigenetic DNA modifications on cytosine”.
# How the values were obtained:
# Test in all cases: DAPPL (digital affinity profiling via proximity ligation, sequencing); 10 mM Tris-HCl pH 7.5, 50 mM NaCl, 1 mM DTT, 4% glycerol, room temperature, 30 min; GST-TFs on glutathione beads, 16-mer random dsDNA library, 0.1% formaldehyde crosslink after washing; high values mean tight binding
# [1] = target: T1, FEV (Homo sapiens, UniProt Q99581 1-238); conditions: protein: recombinant; tags: N-terminal GST; dsDNA, one strand shown
# T1 sequence: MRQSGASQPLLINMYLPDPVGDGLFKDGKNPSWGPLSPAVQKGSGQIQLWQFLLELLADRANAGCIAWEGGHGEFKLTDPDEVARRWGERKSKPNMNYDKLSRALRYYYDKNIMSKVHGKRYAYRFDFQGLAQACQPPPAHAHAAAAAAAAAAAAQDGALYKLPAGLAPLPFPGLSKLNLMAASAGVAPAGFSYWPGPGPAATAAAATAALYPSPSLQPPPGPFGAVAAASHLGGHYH
# Procedure, shortened: (§1)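 In yeast, human transcription factors were expressed with a GST fusion, then pulled down on glutathione beads and given DNA barcodes. Pooled with a tag-only sample, they were exposed to 200 nmole of a 16-mer random double-stranded DNA library (Tris/NaCl/DTT/glycerol buffer, room temperature, 30 min), washed, crosslinked with 0.1% formaldehyde, proximity-ligated using BsaI/T4 ligase for 1 h at 37 °C, PCR-amplified and read on an Illumina NextSeq500. Each hexamer's frequency of reads for a factor, divided by the matching frequency for the tag-only sample, gives the binding signal.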
# [2] = target: ETV5 (Homo sapiens, UniProt P41161 1-510); conditions: protein: recombinant; tags: N-terminal GST; dsDNA, one strand shown
# Chain of ETV5 (P41161 whole entry): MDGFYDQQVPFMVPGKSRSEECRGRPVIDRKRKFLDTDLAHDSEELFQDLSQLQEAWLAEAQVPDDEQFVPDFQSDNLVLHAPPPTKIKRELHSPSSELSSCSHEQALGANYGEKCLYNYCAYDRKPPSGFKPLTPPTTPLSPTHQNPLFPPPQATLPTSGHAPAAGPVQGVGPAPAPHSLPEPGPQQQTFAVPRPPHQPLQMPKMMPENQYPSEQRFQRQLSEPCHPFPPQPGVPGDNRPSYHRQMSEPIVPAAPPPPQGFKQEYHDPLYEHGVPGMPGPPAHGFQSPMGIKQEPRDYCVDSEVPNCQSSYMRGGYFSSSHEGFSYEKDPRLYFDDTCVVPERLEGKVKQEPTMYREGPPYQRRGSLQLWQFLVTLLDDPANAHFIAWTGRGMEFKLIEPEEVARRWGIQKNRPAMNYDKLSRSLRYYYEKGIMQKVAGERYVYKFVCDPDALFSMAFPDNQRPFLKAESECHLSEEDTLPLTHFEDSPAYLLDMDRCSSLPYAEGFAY
# Procedure, shortened: as §1
# [3] = target: HSF1 (Homo sapiens, UniProt Q00613 1-529); conditions: protein: recombinant; tags: N-terminal GST; chain copies: 3; dsDNA, one strand shown
# Chain of HSF1 (Q00613 whole entry): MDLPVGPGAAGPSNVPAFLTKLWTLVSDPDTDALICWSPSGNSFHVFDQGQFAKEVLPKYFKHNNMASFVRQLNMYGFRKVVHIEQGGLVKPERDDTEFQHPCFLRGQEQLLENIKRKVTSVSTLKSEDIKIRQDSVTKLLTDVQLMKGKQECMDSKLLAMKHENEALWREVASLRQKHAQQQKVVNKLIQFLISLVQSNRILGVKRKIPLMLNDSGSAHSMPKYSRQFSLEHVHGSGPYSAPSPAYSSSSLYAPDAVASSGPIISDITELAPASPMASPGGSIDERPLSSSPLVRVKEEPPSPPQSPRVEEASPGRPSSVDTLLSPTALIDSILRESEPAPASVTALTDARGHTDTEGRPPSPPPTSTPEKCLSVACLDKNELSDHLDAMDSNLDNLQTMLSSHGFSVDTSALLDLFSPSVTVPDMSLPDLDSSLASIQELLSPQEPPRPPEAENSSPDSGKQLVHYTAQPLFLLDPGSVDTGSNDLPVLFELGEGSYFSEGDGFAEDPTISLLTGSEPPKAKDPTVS
# Procedure, shortened: as §1
# [4] = target: T2, SPIC (Homo sapiens, UniProt Q8N5J4 1-248); conditions: protein: recombinant; tags: N-terminal GST; dsDNA, one strand shown
# T2 sequence: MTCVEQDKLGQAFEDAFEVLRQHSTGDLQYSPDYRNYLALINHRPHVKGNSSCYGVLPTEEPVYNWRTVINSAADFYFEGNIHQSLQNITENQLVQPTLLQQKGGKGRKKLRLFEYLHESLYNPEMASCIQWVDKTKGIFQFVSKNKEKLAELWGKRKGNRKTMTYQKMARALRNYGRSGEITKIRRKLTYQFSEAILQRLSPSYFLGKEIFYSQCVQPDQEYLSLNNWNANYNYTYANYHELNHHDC
# Procedure, shortened: as §1
# [5] = target: ELF4 (Homo sapiens, UniProt Q99607 1-663); conditions: protein: recombinant; tags: N-terminal GST; dsDNA, one strand shown
# Chain of ELF4 (Q99607 whole entry): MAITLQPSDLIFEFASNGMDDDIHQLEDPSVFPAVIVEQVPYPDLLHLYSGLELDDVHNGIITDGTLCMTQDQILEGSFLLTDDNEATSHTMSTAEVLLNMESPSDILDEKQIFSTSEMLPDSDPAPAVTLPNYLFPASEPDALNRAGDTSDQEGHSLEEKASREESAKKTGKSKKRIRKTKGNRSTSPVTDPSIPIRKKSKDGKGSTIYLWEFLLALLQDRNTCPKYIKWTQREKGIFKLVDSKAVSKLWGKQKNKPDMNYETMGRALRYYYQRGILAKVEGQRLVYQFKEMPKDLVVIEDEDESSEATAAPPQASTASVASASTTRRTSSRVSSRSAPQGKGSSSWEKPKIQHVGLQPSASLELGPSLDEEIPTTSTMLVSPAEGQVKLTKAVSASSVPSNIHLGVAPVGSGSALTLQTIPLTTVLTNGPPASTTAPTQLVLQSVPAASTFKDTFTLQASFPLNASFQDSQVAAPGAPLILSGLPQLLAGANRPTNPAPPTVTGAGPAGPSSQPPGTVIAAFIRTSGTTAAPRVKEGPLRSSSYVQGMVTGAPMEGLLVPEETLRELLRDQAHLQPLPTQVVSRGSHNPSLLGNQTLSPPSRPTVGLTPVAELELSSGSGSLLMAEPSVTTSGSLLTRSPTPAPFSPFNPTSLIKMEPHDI
# Procedure, shortened: as §1
# [6] = target: T3, ELK4 (Homo sapiens, UniProt P28324-2 1-405); conditions: protein: recombinant; tags: N-terminal GST; dsDNA, one strand shown
# T3 sequence: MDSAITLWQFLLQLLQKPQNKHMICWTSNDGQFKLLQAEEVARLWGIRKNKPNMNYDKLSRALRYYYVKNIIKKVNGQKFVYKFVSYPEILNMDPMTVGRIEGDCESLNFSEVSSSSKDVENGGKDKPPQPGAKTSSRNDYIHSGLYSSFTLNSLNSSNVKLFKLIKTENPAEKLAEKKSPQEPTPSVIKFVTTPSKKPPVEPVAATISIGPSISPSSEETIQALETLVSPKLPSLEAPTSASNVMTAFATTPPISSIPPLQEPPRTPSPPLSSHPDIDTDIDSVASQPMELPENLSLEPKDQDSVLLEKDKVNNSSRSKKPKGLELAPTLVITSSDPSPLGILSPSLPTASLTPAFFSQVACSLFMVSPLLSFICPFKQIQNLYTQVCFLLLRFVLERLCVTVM
# Procedure, shortened: as §1
# [7] = target: T4, ETV2 (Homo sapiens, UniProt O00321 1-342); conditions: protein: recombinant; tags: N-terminal GST; dsDNA, one strand shown
# T4 sequence: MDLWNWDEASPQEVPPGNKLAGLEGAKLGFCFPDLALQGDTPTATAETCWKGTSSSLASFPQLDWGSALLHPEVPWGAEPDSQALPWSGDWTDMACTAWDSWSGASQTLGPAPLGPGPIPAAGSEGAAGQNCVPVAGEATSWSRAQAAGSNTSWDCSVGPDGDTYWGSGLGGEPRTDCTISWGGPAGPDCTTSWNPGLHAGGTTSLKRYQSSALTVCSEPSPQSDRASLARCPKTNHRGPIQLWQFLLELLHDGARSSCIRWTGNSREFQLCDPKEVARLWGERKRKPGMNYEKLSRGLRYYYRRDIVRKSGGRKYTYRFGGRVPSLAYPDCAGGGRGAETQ
# Procedure, shortened: as §1
# [8] = target: T5, ELF3 (Homo sapiens, UniProt P78545 1-371); conditions: protein: recombinant; tags: N-terminal GST; dsDNA, one strand shown
# T5 sequence: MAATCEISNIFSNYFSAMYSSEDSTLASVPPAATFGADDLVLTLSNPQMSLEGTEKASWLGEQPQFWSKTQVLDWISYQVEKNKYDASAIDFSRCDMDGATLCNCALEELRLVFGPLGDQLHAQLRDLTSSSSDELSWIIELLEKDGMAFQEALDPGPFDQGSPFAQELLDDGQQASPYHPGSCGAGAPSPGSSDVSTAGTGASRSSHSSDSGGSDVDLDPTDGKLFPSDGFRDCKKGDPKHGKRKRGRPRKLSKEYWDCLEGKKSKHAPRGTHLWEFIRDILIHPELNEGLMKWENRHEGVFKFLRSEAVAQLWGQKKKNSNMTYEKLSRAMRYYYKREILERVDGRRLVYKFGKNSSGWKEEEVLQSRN
# Procedure, shortened: as §1
# [9] = target: CRX (Homo sapiens, UniProt O43186 1-299); conditions: protein: recombinant; tags: N-terminal GST; dsDNA, one strand shown
# Chain of CRX (O43186 whole entry): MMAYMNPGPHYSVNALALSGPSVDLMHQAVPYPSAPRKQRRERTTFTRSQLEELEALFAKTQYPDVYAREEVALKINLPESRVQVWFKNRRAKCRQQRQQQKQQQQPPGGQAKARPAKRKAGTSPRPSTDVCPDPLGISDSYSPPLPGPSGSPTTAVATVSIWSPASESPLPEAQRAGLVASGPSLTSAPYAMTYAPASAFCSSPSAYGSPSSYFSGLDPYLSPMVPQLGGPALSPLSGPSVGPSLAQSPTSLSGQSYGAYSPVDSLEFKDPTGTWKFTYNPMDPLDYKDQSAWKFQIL
# Procedure, shortened: as §1
# [10] = target: ETV1 (Homo sapiens, UniProt P50549 1-477); conditions: protein: recombinant; tags: N-terminal GST; dsDNA, one strand shown
# Chain of ETV1 (P50549 whole entry): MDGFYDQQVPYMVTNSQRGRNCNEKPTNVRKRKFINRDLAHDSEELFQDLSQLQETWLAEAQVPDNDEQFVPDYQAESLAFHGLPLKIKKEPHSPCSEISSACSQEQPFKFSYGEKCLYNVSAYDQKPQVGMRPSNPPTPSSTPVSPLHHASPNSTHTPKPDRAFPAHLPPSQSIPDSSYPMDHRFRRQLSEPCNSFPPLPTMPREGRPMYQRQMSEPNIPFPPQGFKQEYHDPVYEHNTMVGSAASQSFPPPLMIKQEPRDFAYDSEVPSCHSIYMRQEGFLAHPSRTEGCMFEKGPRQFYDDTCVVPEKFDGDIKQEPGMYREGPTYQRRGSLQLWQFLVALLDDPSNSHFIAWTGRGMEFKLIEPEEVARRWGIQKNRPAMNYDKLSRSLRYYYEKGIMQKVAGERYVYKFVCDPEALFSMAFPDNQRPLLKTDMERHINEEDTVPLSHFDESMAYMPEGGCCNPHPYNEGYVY
# Procedure, shortened: as §1
# [11] = target: T6, ERF (Homo sapiens, UniProt P50548 1-548); conditions: protein: recombinant; tags: N-terminal GST; dsDNA, one strand shown
# T6 sequence: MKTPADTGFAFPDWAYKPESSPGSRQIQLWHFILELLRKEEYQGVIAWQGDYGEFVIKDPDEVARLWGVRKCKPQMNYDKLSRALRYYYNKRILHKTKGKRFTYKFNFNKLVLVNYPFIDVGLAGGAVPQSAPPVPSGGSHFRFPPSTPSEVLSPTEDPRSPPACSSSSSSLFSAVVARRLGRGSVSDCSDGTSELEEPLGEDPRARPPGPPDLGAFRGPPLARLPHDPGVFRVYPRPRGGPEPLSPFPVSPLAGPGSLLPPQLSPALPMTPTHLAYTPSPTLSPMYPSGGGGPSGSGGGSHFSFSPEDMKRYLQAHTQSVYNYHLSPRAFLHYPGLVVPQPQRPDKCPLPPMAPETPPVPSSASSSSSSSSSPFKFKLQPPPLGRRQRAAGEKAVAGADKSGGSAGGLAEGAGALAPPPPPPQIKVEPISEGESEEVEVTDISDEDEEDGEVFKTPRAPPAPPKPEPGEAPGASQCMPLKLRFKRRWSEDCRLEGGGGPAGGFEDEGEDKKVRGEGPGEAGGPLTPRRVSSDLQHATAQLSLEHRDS
# Procedure, shortened: as §1
# [12] = target: T7, ETV3L (Homo sapiens, UniProt Q6ZN32 1-361); conditions: protein: recombinant; tags: N-terminal GST; dsDNA, one strand shown
# T7 sequence: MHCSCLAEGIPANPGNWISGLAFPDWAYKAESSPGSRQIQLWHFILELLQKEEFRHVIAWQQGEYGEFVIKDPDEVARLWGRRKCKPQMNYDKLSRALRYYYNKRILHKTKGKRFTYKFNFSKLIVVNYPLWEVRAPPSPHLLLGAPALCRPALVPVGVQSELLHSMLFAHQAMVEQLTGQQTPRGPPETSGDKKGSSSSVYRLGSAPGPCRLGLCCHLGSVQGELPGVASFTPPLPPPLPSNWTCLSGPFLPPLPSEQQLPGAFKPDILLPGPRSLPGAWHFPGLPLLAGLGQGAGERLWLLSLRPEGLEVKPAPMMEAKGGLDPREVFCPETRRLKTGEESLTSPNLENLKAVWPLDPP
# Procedure, shortened: as §1
# [13] = target: T8, ETS2 (Homo sapiens, UniProt P15036 1-469); conditions: protein: recombinant; tags: N-terminal GST; dsDNA, one strand shown
# T8 sequence: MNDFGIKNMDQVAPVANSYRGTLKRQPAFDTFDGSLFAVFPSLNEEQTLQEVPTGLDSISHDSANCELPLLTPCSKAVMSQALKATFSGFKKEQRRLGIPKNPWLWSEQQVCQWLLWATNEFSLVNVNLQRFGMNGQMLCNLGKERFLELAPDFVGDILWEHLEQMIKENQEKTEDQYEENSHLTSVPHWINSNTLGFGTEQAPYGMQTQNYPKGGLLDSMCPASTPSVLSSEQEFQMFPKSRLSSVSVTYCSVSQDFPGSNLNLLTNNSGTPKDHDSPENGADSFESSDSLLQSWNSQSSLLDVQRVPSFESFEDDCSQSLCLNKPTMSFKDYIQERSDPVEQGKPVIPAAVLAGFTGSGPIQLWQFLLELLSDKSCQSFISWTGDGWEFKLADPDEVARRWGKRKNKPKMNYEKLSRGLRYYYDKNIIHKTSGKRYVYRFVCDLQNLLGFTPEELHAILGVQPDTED
# Procedure, shortened: as §1
# [14] = target: T9, SPDEF (Homo sapiens, UniProt O95238 1-335); conditions: protein: recombinant; tags: N-terminal GST; dsDNA, one strand shown
# T9 sequence: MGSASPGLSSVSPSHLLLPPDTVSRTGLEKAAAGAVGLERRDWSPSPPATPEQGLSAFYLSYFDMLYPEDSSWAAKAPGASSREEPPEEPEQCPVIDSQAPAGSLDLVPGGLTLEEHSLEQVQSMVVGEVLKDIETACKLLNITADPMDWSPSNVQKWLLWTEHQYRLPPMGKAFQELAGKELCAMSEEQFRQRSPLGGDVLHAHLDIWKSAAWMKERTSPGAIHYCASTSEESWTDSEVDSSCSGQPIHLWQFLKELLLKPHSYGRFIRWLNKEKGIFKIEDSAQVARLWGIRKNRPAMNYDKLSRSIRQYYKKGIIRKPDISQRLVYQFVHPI
# Procedure, shortened: as §1
# [15] = target: T10, ETV7 (Homo sapiens, UniProt Q9Y603 1-341); conditions: protein: recombinant; tags: N-terminal GST; dsDNA, one strand shown
# T10 sequence: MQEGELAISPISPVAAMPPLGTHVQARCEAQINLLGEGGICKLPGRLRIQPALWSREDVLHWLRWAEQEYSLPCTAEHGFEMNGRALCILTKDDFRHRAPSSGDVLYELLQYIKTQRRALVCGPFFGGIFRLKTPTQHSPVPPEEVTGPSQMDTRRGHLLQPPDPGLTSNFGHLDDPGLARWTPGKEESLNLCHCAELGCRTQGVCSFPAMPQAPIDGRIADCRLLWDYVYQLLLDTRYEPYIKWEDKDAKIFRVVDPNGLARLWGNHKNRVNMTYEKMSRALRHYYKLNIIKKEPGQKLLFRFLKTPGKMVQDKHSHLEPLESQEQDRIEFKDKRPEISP
# Procedure, shortened: as §1
# [16] = target: T11, ELF5 (Homo sapiens, UniProt Q9UKW6-2 1-255); conditions: protein: recombinant; tags: N-terminal GST; dsDNA, one strand shown
# T11 sequence: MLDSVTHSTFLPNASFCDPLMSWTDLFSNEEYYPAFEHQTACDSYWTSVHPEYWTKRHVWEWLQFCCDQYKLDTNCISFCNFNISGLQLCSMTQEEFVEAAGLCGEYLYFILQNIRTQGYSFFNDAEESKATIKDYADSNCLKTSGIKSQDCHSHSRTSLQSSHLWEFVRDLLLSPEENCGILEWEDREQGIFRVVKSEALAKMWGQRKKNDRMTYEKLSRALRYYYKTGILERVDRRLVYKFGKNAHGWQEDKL
# Procedure, shortened: as §1
# [17] = target: T12, ETV3 (Homo sapiens, UniProt P41162-2 1-143); conditions: protein: recombinant; tags: N-terminal GST; dsDNA, one strand shown
# T12 sequence: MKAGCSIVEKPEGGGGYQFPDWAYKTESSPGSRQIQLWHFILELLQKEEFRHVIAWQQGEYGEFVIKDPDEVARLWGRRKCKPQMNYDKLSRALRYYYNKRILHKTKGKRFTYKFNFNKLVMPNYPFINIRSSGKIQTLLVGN
# Procedure, shortened: as §1
# [18] = target: ETV6 (Homo sapiens, UniProt P41212 1-452); conditions: protein: recombinant; tags: N-terminal GST; dsDNA, one strand shown
# Chain of ETV6 (P41212 whole entry): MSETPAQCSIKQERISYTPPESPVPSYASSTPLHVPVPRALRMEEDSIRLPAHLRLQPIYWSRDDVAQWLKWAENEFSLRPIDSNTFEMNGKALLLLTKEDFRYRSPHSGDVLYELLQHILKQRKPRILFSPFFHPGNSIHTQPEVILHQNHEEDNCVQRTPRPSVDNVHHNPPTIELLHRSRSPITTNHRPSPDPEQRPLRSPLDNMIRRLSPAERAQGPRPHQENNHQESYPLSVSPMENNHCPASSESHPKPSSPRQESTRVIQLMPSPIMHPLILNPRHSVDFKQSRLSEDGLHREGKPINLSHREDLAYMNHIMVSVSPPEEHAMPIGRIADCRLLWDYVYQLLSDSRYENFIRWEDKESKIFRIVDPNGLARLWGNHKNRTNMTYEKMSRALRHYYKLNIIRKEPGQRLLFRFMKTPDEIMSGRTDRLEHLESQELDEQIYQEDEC
# Procedure, shortened: as §1
sequence,measurement,setting,value
AATTAC,binding signal,[1],"1.25 fold enrichment (6-mer frequency, TF over GST control)"
same,binding signal,[2],"1.28 fold enrichment (6-mer frequency, TF over GST control)"
same,binding signal,[3],"1.43 fold enrichment (6-mer frequency, TF over GST control)"
same,binding signal,[4],"1.33 fold enrichment (6-mer frequency, TF over GST control)"
same,binding signal,[5],"1.24 fold enrichment (6-mer frequency, TF over GST control)"
same,binding signal,[6],"1.27 fold enrichment (6-mer frequency, TF over GST control)"
same,binding signal,[7],"1.38 fold enrichment (6-mer frequency, TF over GST control)"
same,binding signal,[8],"1.36 fold enrichment (6-mer frequency, TF over GST control)"
same,binding signal,[9],"1.74 fold enrichment (6-mer frequency, TF over GST control)"
same,binding signal,[10],"1.34 fold enrichment (6-mer frequency, TF over GST control)"
same,binding signal,[11],"1.35 fold enrichment (6-mer frequency, TF over GST control)"
same,binding signal,[12],"1.25 fold enrichment (6-mer frequency, TF over GST control)"
same,binding signal,[13],"1.36 fold enrichment (6-mer frequency, TF over GST control)"
same,binding signal,[14],"1.24 fold enrichment (6-mer frequency, TF over GST control)"
same,binding signal,[15],"1.36 fold enrichment (6-mer frequency, TF over GST control)"
same,binding signal,[16],"1.33 fold enrichment (6-mer frequency, TF over GST control)"
same,binding signal,[17],"1.26 fold enrichment (6-mer frequency, TF over GST control)"
same,binding signal,[18],"1.38 fold enrichment (6-mer frequency, TF over GST control)"
